# Out of some 13,000 compounds screened, about 3,200 (25%) showed an effect of 50% or more. The list shows a part of the results.
# System: P. falciparum stage V gametocytes
# Design: BacTiter-Glo ATP luminescence viability of purified stage V gametocytes in 384-well plates, per cent inhibition versus DMSO
# Conditions: 48 h, 5 µM; inhibitor
row,Structure (SMILES),% Inhibition [%]
1,Cc1ccc(-c2nnc(Nc3ccc(CC(N)=O)cc3)c3ccccc23)cc1S(=O)(=O)NCC1CCCO1 (stereo not drawn) [TCMDC-125615],-4.951
2,Cc1cnccc1/C=C/c1cccc(OCCN2CCc3ccc(S(C)(=O)=O)cc3CC2)c1 [TCMDC-135875],13.2
3,CC(C)(C)c1ccc(CN2CCC(CNC(=O)c3cc(-c4ccccc4F)cs3)C2)cc1 (stereo not drawn) [TCMDC-134443],104.8
4,O=C(Nc1ccnc(N2CC3CC2CN3Cc2cccc(O)c2)c1)c1ccc(F)cc1 (stereo not drawn) [TCMDC-134956],-60.26
5,Cc1cnc(Nc2cccnc2)nc1Nc1ccccc1C(=O)NC(C)C [TCMDC-134207],8.943
6,O=C(Nc1cccc(-c2cccc(-c3nc4ccc(C(F)(F)F)cc4[nH]3)c2)c1)c1cnc[nH]1 [TCMDC-136935],37.83
7,CCN(CC)CCNC(=O)c1ccc(NC(=O)c2cn(-c3ccccc3)nc2-c2cccs2)cc1 [TCMDC-124032],29.35
8,O=C(Cc1cccs1)NCC(c1ccccc1Cl)c1c[nH]c2ccccc12 (stereo not drawn) [TCMDC-125062],59.09
9,Cc1ccc(OC2CCN(c3ccc(C(=O)NC4CC4)cn3)CC2)cc1 [TCMDC-134059],7.555
10,Cc1ccc2c(=O)cc(CCc3cccc(F)c3F)n(CC(=O)N(Cc3ccc(-c4ccc(C(F)(F)F)cc4)cc3)C3CCN(C)CC3)c2n1 [TCMDC-141317],107
11,CN1CCCC(CN2CCN(Cc3ccc(-c4ccc(-c5nc6ccc(F)cc6[nH]5)s4)cc3)CC2)C1 (stereo not drawn) [TCMDC-133892],66.7
12,CN(C)c1cccc(CN2CC=C(c3c[nH]c4ccc(Cl)cc34)CC2)c1 [TCMDC-138946],8.82
13,CC(C)COc1ccc(Cl)cc1Cc1ccc(-c2nc3c(F)c(F)ccc3[nH]2)o1 [TCMDC-136562],72.75
14,Cc1ccc(C)c2c1[nH]c1ccc(C3=NCCN3)cc12 [TCMDC-137683],24.52
15,CC(CCCCC(=O)Nc1ccc(C(F)(F)F)cc1)NCC(O)c1cccc(Cl)c1 (stereo not drawn) [TCMDC-131538],28.83
16,O=C(NC1CCN(CCN2CCC(c3ccccc3C(F)(F)F)CC2)CC1)c1ccc(-c2ccc(Cl)cc2)cc1 [TCMDC-138809],-39.81
17,CC(C)(C)SC1SC(SC(C)(C)C)C(OC(=O)c2ccccc2)C(OC(=O)c2ccccc2)C1OC(=O)c1ccccc1 (stereo not drawn) [TCMDC-131948],-26.61
18,OCC1CCN(Cc2ccc(-c3cccc(-c4nc5ccccc5[nH]4)c3)cc2)CC1 [TCMDC-132552],86.93
19,COc1ccc(-c2ccccc2CNc2nc(NCCc3ccc(O)cc3)nc(N3CCNCC3)n2)cc1 [TCMDC-133785],16.29
20,CC(C)(C)c1ccc(NC(=O)c2cccc(CN3CCCN(Cc4cccc(C#N)c4)CC3)c2)cc1 [TCMDC-135981],-19.29
21,CC(C)CNCc1ccc(-c2cccc(CNC3CCN(Cc4ccccc4)CC3)c2)cc1 [TCMDC-140480],110
22,Cc1ccc(CN2CCCN(Cc3cccc(C(=O)Nc4ccc(C(C)(C)C)cc4)c3)CC2)s1 [TCMDC-135991],-86.63

row,Structure (SMILES),% Inhibition [%]
1,Cc1cccc(CN2CCCC3(CCN(Cc4ccccc4O)C3)C2)c1 (stereo not drawn) [TCMDC-124654],29.07
2,Cc1ccnc(Nc2nc(-c3ccccn3)cs2)c1 [TCMDC-125769],115.7
3,CCOc1cc(C)ccc1C1CCN(CCCCNC(=O)c2ccc(-c3ccc(C(F)(F)F)cn3)cc2)CC1 [TCMDC-138535],16.24
4,C#CCN(Cc1ccc2nc(N)[nH]c(=O)c2c1)c1ccc(C(=O)N[C@@H](CCC(=O)O)C(=O)O)cc1 [TCMDC-131823],-7.091
5,Cc1[nH]c2c(C)cccc2c1C1CCN(CCC2CCN(C(=O)/C=C/c3ccc(Cl)c(Cl)c3)CC2)CC1 [TCMDC-139803],38.01
6,CS(=O)(=O)N1CC2(CCN(CCC(NC(=S)Nc3ccccc3)c3ccc(Cl)c(Cl)c3)CC2)c2ccccc21 (stereo not drawn) [TCMDC-141770],57.16
7,Cc1[nH]c(C)c(-c2ccc(-c3ccc(C#N)cc3)nc2)c(=O)c1Br [TCMDC-136169],28.48
8,CCOC(=O)c1[nH]c2cc(Cl)cc(Cl)c2c1/C=C/C(=O)Nc1ccc(-c2cnc(NC(C)=O)[nH]2)cc1 [TCMDC-137161],-8.366
9,CCOC(=O)CC[C@H](NC(=O)c1ccc(NS(=O)(=O)c2ccc(-c3cnc(N)[nH]c3=O)cc2)cc1)C(=O)OCC [TCMDC-137679],3.183
10,COc1ccc2nccc([C@@H](O)CN3CCC(NCCOc4cc(F)cc(F)c4)CC3)c2c1 [TCMDC-140510],10.94
11,COc1ccc(C2CCN(CCCCNC(=O)c3ccc(NC(=O)c4ccc(Cl)cc4)cc3)CC2)c(C)c1 [TCMDC-138359],-1.308
12,NC(=O)C1CCN(Cc2cccc(-c3cccc(-c4nc5cc(C(F)(F)F)ccc5[nH]4)c3)c2)CC1.O=C(O)C(F)(F)F [TCMDC-132696],-65.64
13,COc1ccc(CCNCC(O)c2cccc(Br)c2)c(Cl)c1OC (stereo not drawn) [TCMDC-125478],12.88
14,CC(=O)Nc1nc(C(=O)Nc2ccc(-c3cccc(-c4nc5ccc(F)cc5[nH]4)c3)cc2)cs1 [TCMDC-137122],-21.41
15,CCOC(=O)c1cn(CC)c2cc(OCc3ccccc3)ccc2c1=O [TCMDC-141680],0.3884
16,Cc1cc([N+](=O)[O-])ccc1NC(=O)Nc1cccc(C(F)(F)F)c1 [TCMDC-124561],-49.1
17,CCCCCCn1c(Sc2ccc(C#N)c([N+](=O)[O-])c2)nnc1-c1ccc(N(C)C)cc1 [TCMDC-135618],23.6
18,CC(=O)c1ccc(N2C(=O)C3C(Cc4ccc(OC(C)(C)C)cc4)NC4(C(=O)N(Cc5ccc(C(C)(C)C)cc5)c5ccccc54)C3C2=O)cc1 (stereo not drawn) [TCMDC-139773],1.15
19,COc1ccc(-n2nc(C(=O)NCc3ccccc3OC)c3ccccc3c2=O)cc1 [TCMDC-125443],-5.134
20,Cc1noc(-c2cccs2)c1C(=O)NCCc1cccc(Cl)c1 [TCMDC-124801],0.8455
21,Nc1nc(N)c2c(ccc3ccccc32)n1 [TCMDC-131942],19.03
22,Cc1nc2nc(N)nc(N)c2c(C)c1Cc1cccc(F)c1 [TCMDC-137652],-9.941

row,Structure (SMILES),% Inhibition [%]
1,CC1=C(C(=O)OC(C)C)C(c2ccccc2Cl)C2=C(CC(c3ccccc3)CC2=O)N1 (stereo not drawn) [TCMDC-125608],34.25
2,O=C(/C=C/c1ccc(Cl)c(Cl)c1)NCCCCCCN1CCCN(C(=O)Nc2cccc(Cl)c2)CC1 [TCMDC-135939],-30.78
3,COc1ccc(Cl)cc1N1CCN(CCCNC(=O)c2ccc(-c3nc4cc(Cl)c(F)cc4[nH]3)s2)CC1 [TCMDC-140102],7.975
4,Cc1cc(CN2CCC(N3CC(c4ccccc4)(c4ccccc4)OC3=O)C2)ccc1O (stereo not drawn) [TCMDC-136072],-30.84
5,Cc1ccc(Nc2nc3cc(Nc4ccnc(Nc5cccc(CS(C)(=O)=O)c5)n4)ccc3o2)cc1 [TCMDC-141957],-56.36
6,CC1Cc2ccccc2N1S(=O)(=O)c1cccc(C(=O)Nc2nc(-c3ccccn3)cs2)c1 (stereo not drawn) [TCMDC-124559],76.73
7,O=C(Cc1ccc(-n2cnnn2)cc1)N(Cc1cncn1Cc1cccc(C(F)(F)F)c1)CC1CC1 [TCMDC-132461],5.053
8,CC(=O)Nc1cccc(C(=O)Nc2nc3ccc(-c4cc(=O)[nH]c(Nc5ccccc5Cl)n4)cc3[nH]2)c1 [TCMDC-135793],-20.56
9,CCCc1cc(OCCCOc2ccccc2)ccc1OCCCON1C(N)=NC(N)=NC1(C)C [TCMDC-131328],103.6
10,COc1ccc2nccc([C@@H](O)CN3CCC(NCc4cc5cccc(OC)c5o4)CC3)c2c1 [TCMDC-140683],-7.327
11,C=CCn1c(=N)c(C(=O)NCc2ccc(F)cc2)cc2c(=O)n3cccc(C)c3nc21 [TCMDC-125128],82.89
12,CC(C)n1nc(C(=O)N2CCN(c3ccccc3)CC2)c2ccccc2c1=O [TCMDC-124333],78.8
13,OCCc1ccc(Nc2nccc(-c3nnc4ccccn34)n2)cc1 [TCMDC-138924],-13.1
14,O=C(/C=C/c1ccc(Cl)c(Cl)c1)NCCCCCN1CCC(NC(=S)Nc2ccc(Cl)cc2Cl)CC1 [TCMDC-135902],24.59
15,c1ccc(CN2CCC(NCc3cccc(-c4cncc5ccccc45)c3)CC2)cc1 [TCMDC-134152],18.28
16,CC(C)(C)OC(=O)[C@H](CC(N)=O)NC(=O)c1ccc(-c2ccc(-c3nc4cc(C(F)(F)F)ccc4[nH]3)s2)cc1 [TCMDC-132340],-23.75
17,CN1CCN(c2ccc3nc(-c4ccc(Cc5cc(Cl)ccc5OCc5ccccc5)o4)[nH]c3c2)CC1 [TCMDC-136708],-32.6
18,Cc1nccn1CCNC(=O)CN1CCC2(CCC1=O)CC(=O)c1ccccc1O2 (stereo not drawn) [TCMDC-125379],-42.89
19,O=C(C=Cc1ccc(Cl)c(Cl)c1)NCCCCCN1CCC(CCNS(=O)(=O)c2ccc(Br)cc2)CC1 [TCMDC-139586],95.36
20,C=C(NC(=O)C1CCCCC1)C(=O)OC [TCMDC-131685],0.06563
21,Cc1noc(-c2ccc(N3CCC(C(=O)N4CCN(C(C)C)CC4)CC3)cc2)n1 [TCMDC-136012],8.914
22,CCOC(=O)c1cc(C(=O)NCCCCN2CCC(c3cn(C)c4ccccc34)CC2)ccc1-c1ccc(C(F)(F)F)cc1 [TCMDC-138751],1.206

# Source: publication PMC4552634, “A New Set of Chemical Starting Points with Plasmodium falciparum Transmission-Blocking Potential for Antimalarial Drug Discovery” (PLoS ONE, 2015)
